Results published in ChEMBL document CHEMBL3988442, “University of Dundee, Small-Polar-MMV Screening Library” (2021).
For some of these results: Results with a measured potency or affinity are listed apart.

Tests used:
Design in all cases: scale not given: direction of the effect not stated beside the values
[1] = molecular target: Protein translocase subunit SecA (Escherichia coli (strain K12)) (UniProt P10408); assay: Assay to Identify E. coli SecA ATPase Inhibitors; type: functional; conditions: 30 µM
Sequence of Protein translocase subunit SecA (Escherichia coli (strain K12)) (P10408 whole entry): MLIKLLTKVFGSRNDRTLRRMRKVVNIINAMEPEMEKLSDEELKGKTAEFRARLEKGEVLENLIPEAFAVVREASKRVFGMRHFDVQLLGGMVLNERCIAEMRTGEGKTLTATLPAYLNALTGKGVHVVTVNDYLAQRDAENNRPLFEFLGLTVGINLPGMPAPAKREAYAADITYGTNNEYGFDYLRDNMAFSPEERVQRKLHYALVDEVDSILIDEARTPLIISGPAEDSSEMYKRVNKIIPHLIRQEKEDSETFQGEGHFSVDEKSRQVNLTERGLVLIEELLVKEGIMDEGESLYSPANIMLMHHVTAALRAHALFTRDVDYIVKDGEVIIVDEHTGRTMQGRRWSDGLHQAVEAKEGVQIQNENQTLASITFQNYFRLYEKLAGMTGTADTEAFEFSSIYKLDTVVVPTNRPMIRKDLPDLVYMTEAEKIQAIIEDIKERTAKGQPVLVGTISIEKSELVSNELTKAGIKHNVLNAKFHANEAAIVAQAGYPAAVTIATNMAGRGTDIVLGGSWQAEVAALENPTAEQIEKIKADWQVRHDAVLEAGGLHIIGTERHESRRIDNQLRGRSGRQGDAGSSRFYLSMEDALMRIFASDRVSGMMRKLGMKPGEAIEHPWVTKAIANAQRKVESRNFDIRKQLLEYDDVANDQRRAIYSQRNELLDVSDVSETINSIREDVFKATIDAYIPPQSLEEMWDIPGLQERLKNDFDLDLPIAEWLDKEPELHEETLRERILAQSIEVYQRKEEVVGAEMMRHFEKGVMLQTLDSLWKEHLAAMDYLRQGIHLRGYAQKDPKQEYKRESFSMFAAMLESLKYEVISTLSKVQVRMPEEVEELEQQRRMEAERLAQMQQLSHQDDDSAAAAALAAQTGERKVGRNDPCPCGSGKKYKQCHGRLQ

[2] = molecular target: T1, Ubiquitin-activating enzyme e1, putative (Leishmania donovani (strain BPK282A1)) (UniProt E9BSI1); assay: Leishmania donovani Ubiquitin Activating Enzyme (LdE1); type: functional; conditions: 30 µM
T1 sequence (whole entry): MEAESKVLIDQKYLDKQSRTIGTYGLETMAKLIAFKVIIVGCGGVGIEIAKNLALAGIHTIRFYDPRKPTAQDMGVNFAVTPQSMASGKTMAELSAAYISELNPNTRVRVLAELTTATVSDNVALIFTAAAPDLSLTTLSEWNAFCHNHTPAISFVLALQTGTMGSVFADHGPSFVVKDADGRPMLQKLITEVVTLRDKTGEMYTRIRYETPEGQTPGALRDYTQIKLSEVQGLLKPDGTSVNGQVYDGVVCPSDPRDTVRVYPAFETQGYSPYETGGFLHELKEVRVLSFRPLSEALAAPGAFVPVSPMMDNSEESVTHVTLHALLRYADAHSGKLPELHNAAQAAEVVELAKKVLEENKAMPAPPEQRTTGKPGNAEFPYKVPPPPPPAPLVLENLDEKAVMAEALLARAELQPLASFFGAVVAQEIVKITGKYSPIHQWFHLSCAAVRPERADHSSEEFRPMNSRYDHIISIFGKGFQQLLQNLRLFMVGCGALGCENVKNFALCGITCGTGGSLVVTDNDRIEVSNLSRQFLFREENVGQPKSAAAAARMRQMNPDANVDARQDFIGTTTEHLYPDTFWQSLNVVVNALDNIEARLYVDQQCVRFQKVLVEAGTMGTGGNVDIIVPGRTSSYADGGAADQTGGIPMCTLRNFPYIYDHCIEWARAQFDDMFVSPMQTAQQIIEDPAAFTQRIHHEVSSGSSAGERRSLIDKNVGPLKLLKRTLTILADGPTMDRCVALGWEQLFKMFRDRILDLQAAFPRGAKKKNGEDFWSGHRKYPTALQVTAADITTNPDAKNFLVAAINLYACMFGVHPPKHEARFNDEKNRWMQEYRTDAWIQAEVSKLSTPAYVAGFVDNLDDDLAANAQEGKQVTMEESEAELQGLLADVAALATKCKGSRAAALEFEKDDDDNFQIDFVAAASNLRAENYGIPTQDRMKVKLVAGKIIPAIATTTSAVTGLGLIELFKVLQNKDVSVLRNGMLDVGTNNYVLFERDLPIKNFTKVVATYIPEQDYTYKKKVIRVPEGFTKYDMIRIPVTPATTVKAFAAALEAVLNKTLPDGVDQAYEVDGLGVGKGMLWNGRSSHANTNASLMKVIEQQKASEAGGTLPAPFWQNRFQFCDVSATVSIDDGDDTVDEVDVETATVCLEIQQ

[3] = molecular target: AMP-activated protein kinase, AMPK (Homo sapiens) (UniProt P54646+O43741+P54619+Q9UGJ0+Q9Y478+Q13131+Q9UGI9); assay: AMP-dependent Kinase enzyme assay. An in vitro enzyme assay that detects ADP turnover that is directly proportional to AMPK activity. This uses naive AMPK that is activated during the assay with MK-8722; type: functional; conditions: 30 µM
[4] = molecular target: Sialic acid-binding Ig-like lectin 9 (Homo sapiens) (UniProt Q9Y336); assay: Hs-Siglec9 ALPHAscreen SOP 20170721; conditions: 10 µM
Sequence of Sialic acid-binding Ig-like lectin 9 (Homo sapiens) (Q9Y336 whole entry): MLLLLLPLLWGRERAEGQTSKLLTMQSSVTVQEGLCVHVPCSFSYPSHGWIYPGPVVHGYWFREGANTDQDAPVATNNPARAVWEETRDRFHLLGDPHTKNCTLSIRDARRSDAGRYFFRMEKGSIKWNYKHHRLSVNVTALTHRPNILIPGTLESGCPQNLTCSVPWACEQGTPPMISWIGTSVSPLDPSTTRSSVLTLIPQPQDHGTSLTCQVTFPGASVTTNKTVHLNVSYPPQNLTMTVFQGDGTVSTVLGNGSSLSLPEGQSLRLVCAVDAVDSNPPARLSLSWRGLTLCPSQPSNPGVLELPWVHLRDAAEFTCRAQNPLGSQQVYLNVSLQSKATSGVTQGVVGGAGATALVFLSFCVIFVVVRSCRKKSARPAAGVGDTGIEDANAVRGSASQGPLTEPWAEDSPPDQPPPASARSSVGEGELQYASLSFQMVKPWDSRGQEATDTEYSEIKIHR

[5] = test system: Trypanosoma cruzi; assay: Trypanosoma cruzi phosphomannomutase and mannose-1-phosphate guanylyltransferase assay; type: functional; conditions: 10 µM
[6] = molecular target: T2, Arginase-2, mitochondrial (Homo sapiens) (UniProt P78540); assay: in vitro enzyme assay to detect the production of urea directly proportional to the activity of Arginase II; type: functional; conditions: 33.3 µM; also: in the data most compounds retested in dose-response had high values
T2 sequence (whole entry): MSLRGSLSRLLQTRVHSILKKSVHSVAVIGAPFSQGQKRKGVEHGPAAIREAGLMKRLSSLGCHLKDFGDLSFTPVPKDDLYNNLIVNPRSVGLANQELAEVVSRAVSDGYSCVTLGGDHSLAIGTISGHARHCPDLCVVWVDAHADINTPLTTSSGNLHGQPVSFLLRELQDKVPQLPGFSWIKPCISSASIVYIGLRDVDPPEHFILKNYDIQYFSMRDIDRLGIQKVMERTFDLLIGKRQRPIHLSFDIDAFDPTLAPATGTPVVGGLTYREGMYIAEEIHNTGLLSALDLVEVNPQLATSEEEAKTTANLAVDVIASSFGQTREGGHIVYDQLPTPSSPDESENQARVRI

[7] = molecular target: T3, Proteasome subunit beta (Trypanosoma cruzi) (UniProt O96673); assay: Trypanosoma cruzi proteasome chymotrypsin-like activity (TcProtChymo) assay.; also: in the data most compounds retested in dose-response had high values; type: functional; conditions: 9.37 µM
T3 sequence (whole entry): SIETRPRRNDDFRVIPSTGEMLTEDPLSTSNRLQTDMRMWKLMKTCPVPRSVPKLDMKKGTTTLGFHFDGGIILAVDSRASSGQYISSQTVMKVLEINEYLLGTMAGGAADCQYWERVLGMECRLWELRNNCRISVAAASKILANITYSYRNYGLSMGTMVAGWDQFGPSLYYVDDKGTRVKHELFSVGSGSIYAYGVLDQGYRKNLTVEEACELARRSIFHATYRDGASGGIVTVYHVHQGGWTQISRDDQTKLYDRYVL

[8] = species: Homo sapiens; assay: To identify inhibition of the IFN signalling (Jak-Stat) pathway via expression of an eGFP reporter gene under the control of an IFN-stimulated response element (ISRE) containing MxA promoter.; type: functional; conditions: 30 µM
[9] = molecular target: T4, Tyrosyl-tRNA synthetase, putative (Trypanosoma cruzi (strain CL Brener)) (UniProt Q4DSP6); assay: Trypanosoma cruzi tyrosyl tRNA synthetase (TcYRS) _High Tyrosine SOP; type: functional; conditions: 30 µM; also: in the data most compounds retested in dose-response had high values
T4 sequence (whole entry): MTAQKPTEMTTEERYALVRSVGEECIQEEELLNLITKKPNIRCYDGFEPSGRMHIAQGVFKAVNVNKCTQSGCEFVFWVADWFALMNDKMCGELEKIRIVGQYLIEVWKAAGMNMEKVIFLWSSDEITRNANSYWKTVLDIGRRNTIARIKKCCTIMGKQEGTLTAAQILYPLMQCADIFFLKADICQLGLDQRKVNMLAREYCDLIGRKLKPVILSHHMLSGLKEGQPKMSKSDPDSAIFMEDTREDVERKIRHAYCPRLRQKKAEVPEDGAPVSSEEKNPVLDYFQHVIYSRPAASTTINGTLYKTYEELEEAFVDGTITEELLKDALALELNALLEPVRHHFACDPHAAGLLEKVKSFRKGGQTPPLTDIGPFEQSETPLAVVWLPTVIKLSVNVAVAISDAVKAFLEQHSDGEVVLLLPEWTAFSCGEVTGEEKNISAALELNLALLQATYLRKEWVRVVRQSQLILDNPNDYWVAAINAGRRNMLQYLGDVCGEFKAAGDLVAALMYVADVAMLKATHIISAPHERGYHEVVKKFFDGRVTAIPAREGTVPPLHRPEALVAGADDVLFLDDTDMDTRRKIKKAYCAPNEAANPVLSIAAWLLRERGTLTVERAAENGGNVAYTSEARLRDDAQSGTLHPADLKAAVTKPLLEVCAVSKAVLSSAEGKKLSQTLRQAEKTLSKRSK

[10] = molecular target: T4, Tyrosyl-tRNA synthetase, putative (Trypanosoma cruzi (strain CL Brener)); assay: Trypanosoma cruzi tyrosyl tRNA synthetase (TcYRS) SOP; type: functional; conditions: 30 µM
[11] = molecular target: Chromo domain-containing protein 1 (Saccharomyces cerevisiae (strain ATCC 204508 / S288c) (Baker's yeast)) (UniProt P32657); assay: ScCHD-1 Enzyme Inhibition Assay; type: functional; conditions: 30 µM; also: in the data most compounds retested in dose-response had high values
Sequence of Chromo domain-containing protein 1 (Saccharomyces cerevisiae (strain ATCC 204508 / S288c) (Baker's yeast)) (P32657 whole entry, the tested form may be a part): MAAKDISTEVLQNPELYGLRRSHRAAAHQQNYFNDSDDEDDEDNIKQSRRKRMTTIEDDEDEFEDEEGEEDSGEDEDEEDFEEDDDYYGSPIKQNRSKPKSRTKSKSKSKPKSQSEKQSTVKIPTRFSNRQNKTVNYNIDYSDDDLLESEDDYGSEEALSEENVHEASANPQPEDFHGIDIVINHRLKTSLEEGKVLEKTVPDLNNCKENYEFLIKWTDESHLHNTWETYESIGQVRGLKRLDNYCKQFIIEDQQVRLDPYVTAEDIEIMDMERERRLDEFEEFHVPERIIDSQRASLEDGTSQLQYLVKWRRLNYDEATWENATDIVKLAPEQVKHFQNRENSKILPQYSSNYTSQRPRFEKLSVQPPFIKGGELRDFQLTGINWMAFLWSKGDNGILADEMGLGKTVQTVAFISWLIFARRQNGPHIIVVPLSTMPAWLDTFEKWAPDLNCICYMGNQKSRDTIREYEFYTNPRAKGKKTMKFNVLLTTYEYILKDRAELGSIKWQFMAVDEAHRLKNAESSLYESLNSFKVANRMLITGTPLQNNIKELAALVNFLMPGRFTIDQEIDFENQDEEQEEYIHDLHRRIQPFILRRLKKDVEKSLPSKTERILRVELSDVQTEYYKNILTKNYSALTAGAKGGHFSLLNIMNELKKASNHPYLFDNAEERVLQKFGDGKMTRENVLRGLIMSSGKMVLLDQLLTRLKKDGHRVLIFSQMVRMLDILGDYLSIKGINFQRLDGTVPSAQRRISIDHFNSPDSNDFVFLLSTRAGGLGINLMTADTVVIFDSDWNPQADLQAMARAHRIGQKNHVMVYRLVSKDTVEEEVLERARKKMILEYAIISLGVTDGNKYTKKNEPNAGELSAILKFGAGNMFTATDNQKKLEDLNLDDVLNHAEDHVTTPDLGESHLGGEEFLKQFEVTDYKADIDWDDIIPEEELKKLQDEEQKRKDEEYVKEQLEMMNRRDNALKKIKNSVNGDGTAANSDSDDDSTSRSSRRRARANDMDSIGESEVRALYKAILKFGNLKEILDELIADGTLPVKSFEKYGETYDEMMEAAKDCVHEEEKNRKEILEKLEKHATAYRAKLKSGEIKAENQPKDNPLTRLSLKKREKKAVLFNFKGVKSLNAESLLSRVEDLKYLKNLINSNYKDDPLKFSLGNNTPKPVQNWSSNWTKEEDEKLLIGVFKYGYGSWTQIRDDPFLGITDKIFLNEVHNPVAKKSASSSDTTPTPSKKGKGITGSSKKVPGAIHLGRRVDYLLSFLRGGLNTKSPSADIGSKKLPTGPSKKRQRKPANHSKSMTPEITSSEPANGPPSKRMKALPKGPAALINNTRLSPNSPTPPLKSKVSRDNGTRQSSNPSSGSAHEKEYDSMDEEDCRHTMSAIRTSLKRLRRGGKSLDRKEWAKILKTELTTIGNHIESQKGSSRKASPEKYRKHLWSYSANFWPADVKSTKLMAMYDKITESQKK

Compound: Cc1cnn(CCNCc2ccc(C#N)cc2F)c1
- Percent Effect [1]: -5.04%
- Percent Effect [2]: 10.8%
- Percent Effect [3]: -4.08%
- Percent Effect [4]: 8.42%
- Percent Effect [5]: -2.51%
- Percent Effect [6]: 0.554%
- Percent Effect [7]: 5.75%
- Percent Effect [8]: 7.34%
- Percent Effect [9]: 6.93%
- Percent Effect [10]: 13.4%
- Percent Effect [11]: -0.768%

Compound: c1cnnc(N2CCCC2CNc2ncnc3c2CCC3)c1 (stereo unspecified)
- Percent Effect [1]: -5.27%
- Percent Effect [2]: 1.27%
- Percent Effect [3]: 4.89%
- Percent Effect [4]: -6.25%
- Percent Effect [5]: -1.95%
- Percent Effect [6]: 3.66%
- Percent Effect [7]: 1.54%
- Percent Effect [8]: -1.2%
- Percent Effect [9]: 11.5%
- Percent Effect [10]: 15.2%
- Percent Effect [11]: 1.39%

Compound: Cc1csc(C2CCCN(C(=O)c3ccc(=O)n(C)n3)C2)n1 (stereo unspecified)
- Percent Effect [1]: -1.5%
- Percent Effect [2]: 0%
- Percent Effect [3]: -1.05%
- Percent Effect [4]: -7.99%
- Percent Effect [5]: -4.2%
- Percent Effect [6]: 2.23%
- Percent Effect [7]: 1.97%
- Percent Effect [8]: -5.09%
- Percent Effect [9]: -1.07%
- Percent Effect [10]: -1.24%
- Percent Effect [11]: -2.21%

Compound: Cc1cc(NC(=O)c2nc(N3CCCC3)ncc2Cl)nc(C(C)C)n1
- Percent Effect [1]: -0.667%
- Percent Effect [2]: 5.41%
- Percent Effect [3]: -5.04%
- Percent Effect [4]: -2.54%
- Percent Effect [5]: -8.79%
- Percent Effect [6]: 3.33%
- Percent Effect [7]: 17.2%
- Percent Effect [8]: 2.69%
- Percent Effect [9]: 9.9%
- Percent Effect [10]: 8.54%
- Percent Effect [11]: 0.666%

Compound: O=C(NCCn1ccnc1)c1cccc(F)c1
- Percent Effect [1]: -1.92%
- Percent Effect [2]: 18.4%
- Percent Effect [3]: -6.48%
- Percent Effect [4]: -8.53%
- Percent Effect [5]: -4.39%
- Percent Effect [6]: 0.36%
- Percent Effect [7]: 9.56%
- Percent Effect [8]: -11.5%
- Percent Effect [9]: 5.42%
- Percent Effect [10]: 13.6%
- Percent Effect [11]: -6.88%

Compound: CC(C(=O)NCc1cccc(N2CC=CC2)c1)n1cccn1 (stereo unspecified)
- Percent Effect [1]: -6.41%
- Percent Effect [2]: 0%
- Percent Effect [3]: 3.53%
- Percent Effect [4]: 1.65%
- Percent Effect [5]: -1.5%
- Percent Effect [6]: -1.15%
- Percent Effect [7]: -1.5%
- Percent Effect [8]: 22.9%
- Percent Effect [9]: 0.49%
- Percent Effect [10]: -2.44%
- Percent Effect [11]: -1.88%

Compound: Cc1cc(=O)[nH]c(CCNC(=O)C(c2ccc(F)cc2)N(C)C)n1 (stereo unspecified)
- Percent Effect [1]: 6.03%
- Percent Effect [2]: 11%
- Percent Effect [3]: -3.97%
- Percent Effect [4]: 1.73%
- Percent Effect [5]: -5.75%
- Percent Effect [6]: -14%
- Percent Effect [7]: 13.3%
- Percent Effect [8]: 26.9%
- Percent Effect [9]: 10.4%
- Percent Effect [10]: 11.1%
- Percent Effect [11]: 0.214%

Compound: Cc1noc(CN(Cc2ccc3c(c2)OCO3)C2CCCC2)n1
- Percent Effect [1]: -1.22%
- Percent Effect [2]: 10.8%
- Percent Effect [3]: -9.58%
- Percent Effect [4]: 6.53%
- Percent Effect [5]: -1.04%
- Percent Effect [6]: -12%
- Percent Effect [7]: 6.67%
- Percent Effect [8]: 29.7%
- Percent Effect [9]: 3.45%
- Percent Effect [10]: 3.7%
- Percent Effect [11]: -9.8%

Compound: Cc1ccc2c(ccn2CC(=O)NC[C@@H]2CCCN3CCCC[C@H]23)c1
- Percent Effect [1]: -5.2%
- Percent Effect [2]: 28%
- Percent Effect [3]: -5.58%
- Percent Effect [4]: 4.06%
- Percent Effect [5]: 5.5%
- Percent Effect [6]: -6.16%
- Percent Effect [7]: 16.3%
- Percent Effect [8]: -4.16%
- Percent Effect [9]: 4.23%
- Percent Effect [10]: 12.8%
- Percent Effect [11]: -11.5%

Compound: CC(C)NC(=O)N1CCc2nc(C(=O)NCc3ccccc3)sc2CC1
- Percent Effect [1]: -0.812%
- Percent Effect [2]: 10.8%
- Percent Effect [3]: 5.95%
- Percent Effect [4]: -6.63%
- Percent Effect [5]: -3.42%
- Percent Effect [6]: 5.41%
- Percent Effect [7]: 18.1%
- Percent Effect [8]: 13.3%
- Percent Effect [9]: 8.65%
- Percent Effect [10]: 17.9%
- Percent Effect [11]: -3.29%

Compound: Cc1nnc2n1CCN(C(=O)COCCOc1ccccc1)C2
- Percent Effect [1]: -3.64%
- Percent Effect [2]: -21.5%
- Percent Effect [3]: 10%
- Percent Effect [4]: 1.03%
- Percent Effect [5]: -1.33%
- Percent Effect [6]: 4.95%
- Percent Effect [7]: 7.89%
- Percent Effect [8]: 3.44%
- Percent Effect [9]: 5.21%
- Percent Effect [10]: 12.7%
- Percent Effect [11]: -1.76%
